Measurements reported in the supplement of paper PMC10338343.
± gives the standard deviation.

What follows are sequences tested on MILI (PIWIL2) piRISC loaded with piRNA #1 (26 nt) (assay: pre-steady-state target cleavage rate (min^-1); guide: piRNA #1 5'p-UGAGGUAGUAGGUUGUAUAGUAUCCA; MIWI and MILI are mouse PIWI proteins and EfPiwi is from a freshwater sponge; tags in brackets are library labels; higher = faster piRNA-guided slicing of the target). Settings: auxiliary factor: 500 nM mouse GTSF1.
How it was run: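 Cleave-'n-Seq: 1 nM active affinity-purified piRISC with one synthetic guide and 0.1 nM transcribed, DNA-blocked target RNA library were mixed, with or without 500 nM GTSF1 partner protein, in HEPES–potassium acetate buffer at 33 °C for 0–8 or 0–960 min. Uncleaved targets were sequenced and normalised to depth and to weakly complementary targets, three trials were pooled, and k3 was capped at 0.0001 min^-1. The pre-steady-state cleavage rate was fitted […].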
For GGAGAGGAUACUAUACAACCUAUUACCUCA, the “pre-steady-state target cleavage rate” value was 0.174 ± 0.018.
GGAGACGAUACUAUAAAACCUACUACCUCA was tested, and the “pre-steady-state target cleavage rate” value was 0.184 ± 0.013.
GGAGACGAUACUAUACAACCUACUUCGUCA was tested, and the “pre-steady-state target cleavage rate” value was 0.0101 ± 0.0048.
In the case of GGAGACCAUACUAAACAACCUACUACCUCA, the “pre-steady-state target cleavage rate” value is reported as 0.153 ± 0.016.
GGAGUGGAUACUAAACAACCAACUACCUCA was tested, and the “pre-steady-state target cleavage rate” value was 0.007 ± 0.0021.
For GGAGAGGAUACUAUACAACCAUACUACCUCA, the “pre-steady-state target cleavage rate” value was 0.00709 ± 0.0019.
In the case of GGAGUGGAUACUAUACAACCUACUUCCUCA, the “pre-steady-state target cleavage rate” value is reported as 0.00401 ± 0.0017.
GGAGACCAUACUAUACAUCCAACUACCUCA was tested, and the “pre-steady-state target cleavage rate” value was 0.00924 ± 0.0032.
With GGAGUGGAUACUAUACAACCCACUACCUCA the “pre-steady-state target cleavage rate” value was 0.0174 ± 0.0024.
GGAGACCUUACUUUACAACCUACUACCUCA was tested, and the “pre-steady-state target cleavage rate” value was 0.129 ± 0.01.
In the case of GGAGACGAUACUAUAGUACCUACUACCUCA, the “pre-steady-state target cleavage rate” value is reported as 0.193 ± 0.013.
In the case of GGAGUGGAUUCUAUACAUCCUACUACCUCA, the “pre-steady-state target cleavage rate” value is reported as 0.299 ± 0.013.
In the case of GGAGUCGAUACUAUACAACCUACUUCCUCA, the “pre-steady-state target cleavage rate” value is reported as 0.0291 ± 0.0072.
For GGAGAGGUUACUUUACAACCUACUACCUCA, the “pre-steady-state target cleavage rate” value was 0.175 ± 0.01.
In the case of GGAGACCAUACUAUACAACCUACAACCUCA, the “pre-steady-state target cleavage rate” value is reported as 0.189 ± 0.024.
GGAGACCAUACUAUACAACCUACUACCUAA was tested, and the “pre-steady-state target cleavage rate” value was 0.139 ± 0.015.
With GGAGUGGAUACUAUAGAACCUACUACGUCA the “pre-steady-state target cleavage rate” value was 0.0161 ± 0.0041.
In the case of GGAGUGGAUACUAUACAAGCUACUACCUGA, the “pre-steady-state target cleavage rate” value is reported as 0.0875 ± 0.014.
With GGAGACGAGUACUAUACAACCUACUACCUCA the “pre-steady-state target cleavage rate” value was 0.176 ± 0.014.
In the case of GGAGAGGAAACUAUACAACCUACUACCACA, the “pre-steady-state target cleavage rate” value is reported as 0.155 ± 0.03.
For GGAGAGGAUACUAUAGAACCUACUACCACA, the “pre-steady-state target cleavage rate” value was 0.0636 ± 0.0099.
With GGAGACGAUACUAUACAACCUACUAGCACA the “pre-steady-state target cleavage rate” value was 0.00848 ± 0.0055.
For GGAGACCUUACUAUACAACGUACUACCUGA, the “pre-steady-state target cleavage rate” value was 0.0102 ± 0.0027.
For GGAGACGAUACUAUAGAACCUACUUCCUCA, the “pre-steady-state target cleavage rate” value was 0.0055 ± 0.0044.
GGAGAGGAUUACUAUACAACCUACUACCUCA was tested, and the “pre-steady-state target cleavage rate” value was 0.132 ± 0.0095.
For “GGAGACCUUACUAUACAACCUACUAGGAGA [g6:g22:cont:t1A]”, the “pre-steady-state target cleavage rate” value was 0.00747 ± 0.0032.
For GGAGACCUAUCUAUACAACCUACAACCUCA, the “pre-steady-state target cleavage rate” value was 0.0886 ± 0.013.
In the case of GGAGUGGAUACUAUACAACCUACUGACCUCA, the “pre-steady-state target cleavage rate” value is reported as 0.0789 ± 0.011.
With GGAGACCAUACUAUUCAAGCUACUACCUCA the “pre-steady-state target cleavage rate” value was 0.182 ± 0.016.
For GGAGACCAUACUAUACAACCUACUACAUCA, the “pre-steady-state target cleavage rate” value was 0.0875 ± 0.011.
In the case of GGAGACCUAACUAUACAACCUACUCCCUCA, the “pre-steady-state target cleavage rate” value is reported as 0.0941 ± 0.022.
With GGAGACCAUACUAUACAACAUACUACCUCA the “pre-steady-state target cleavage rate” value was 0.0769 ± 0.0092.
For GGAGACCAUAGAUUACAACCUACUACCUCA, the “pre-steady-state target cleavage rate” value was 0.0355 ± 0.0071.
GGAGACCUUAUCUAUACAACCUACUACCUCA was tested, and the “pre-steady-state target cleavage rate” value was 0.115 ± 0.014.
GGAGUGGUUACUAUACAACCAACUACCUCA was tested, and the “pre-steady-state target cleavage rate” value was 0.00796 ± 0.0019.
For GGAGACGAUACUAUAUAACCUACUACCUCA, the “pre-steady-state target cleavage rate” value was 0.205 ± 0.011.
With GGAGACGAUACUAUACAACCUACUACUUCA the “pre-steady-state target cleavage rate” value was 0.162 ± 0.013.
GGAGUGGAUACUAUACAACCUUCUACCACA was tested, and the “pre-steady-state target cleavage rate” value was 0.00348 ± 0.0024.
With GGAGUGGAUAGUAUACAACGUACUACCUCA the “pre-steady-state target cleavage rate” value was 0.0168 ± 0.0038.
For GGAGUGGAUACUAUACAACCUACUAUCCUCA, the “pre-steady-state target cleavage rate” value was 0.05 ± 0.0077.
